Source: PubChem BioAssay
hcDAF-12 act = activators of H. contortus DAF-12 nuclear receptor; HEK293 hcDAF-12 lit1-tk-luc reporter, luminescence; 0% DMSO, 100% Δ7-dafachronic acid; activation, % at 6.8 µM; actives 1.4% (n = 370,000);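 active = activation above the mean of all tested compounds plus 3 SD, cut at about 5.5% in these data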;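 note: 100% = response to 3 µM Δ7-dafachronic acid high control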
ssDAF12 agonist = S. stercoralis DAF-12 activation, primary screen; HEK293 ssDAF-12/GRIP1 lit1-tk-luc reporter, luminescence; % of 3 µM dafachronic acid response; activation, % at 6.8 µM; actives 1% (n = 370,000); AID 652126;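 active = activation above the mean over all tested compounds plus 3 SD, cut at about 0.9% in these data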;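 note: 0% = DMSO-only wells and 100% = 3 µM delta7-dafachronic acid wells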
DAX1 inh-1 = blocks DAX1 repression of SF-1 activated StAR promoter. actives 1.1% (n = 370,000). HEK293T StAR-luciferase reporter, SF-1/DAX-1 repression relief. inhibition, % at 6.8 µM. AID 652010;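 active = inhibition above the mean over all tested compounds plus 3 SD, cut at about 3.6% in these data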;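 note: 0% = DAX-1 cells with DMSO and 100% = cells lacking DAX-1 with DMSO; higher inhibition means more luminescence from relief of DAX-1 repression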
hgDAF-12 ag = agonists of H. glycines DAF-12 nuclear receptor. HEK293 GAL4-hgDAF12 UAS-luciferase reporter, agonist luminescence; normalized to butyrate control. activation, % at 6.8 µM. actives 1.8% (n = 370,000). AID 687014;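 active = activation above a cutoff set at the mean of all screened compounds plus 3 SD, cut at about 10% in these data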;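 note: 0% = DMSO wells and 100% = sodium butyrate wells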
DAX1 inh-2 = inhibits human nuclear receptor DAX1; actives 0.99% (n = 340,000); P51843; inhibition, % at 6.75 µM; HEK293 Gal4-DAX1 luciferase reporter, luminescence;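 active = inhibition above the mean over all tested compounds plus 3 SD, cut at about 4.2% in these data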;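 note: 0% = DAX1-transfected cells with DMSO and 100% = empty-vector control cells with DMSO; inhibition shows as a rise in luminescence from relieved DAX1 repression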
Target sequence (P51843 207-470 limits assumed): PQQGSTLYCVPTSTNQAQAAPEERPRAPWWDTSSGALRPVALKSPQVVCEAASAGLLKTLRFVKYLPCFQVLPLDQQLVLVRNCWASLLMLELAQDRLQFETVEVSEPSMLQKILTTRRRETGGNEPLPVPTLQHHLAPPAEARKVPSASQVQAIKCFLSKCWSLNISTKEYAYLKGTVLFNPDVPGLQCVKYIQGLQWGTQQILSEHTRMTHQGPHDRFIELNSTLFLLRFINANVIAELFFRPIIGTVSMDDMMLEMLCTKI
Active calls of the source: *; . = no result given. Hits are enriched below; roughly 4.1% of the tested compounds scored in any of these assays.

SMILES | hcDAF-12 act | ssDAF12 agonist | DAX1 inh-1 | hgDAF-12 ag | DAX1 inh-2
O=c1oc2ccccc2c(Nc2ccccc2O)c1[N+](=O)[O-] | 1 | -1 | 0 | 0 | 0
O=S(=O)(N1CCCCC1)n1c(Cc2ccccc2)nc2ccccc21 | -1 | 1.9* | 0 | -1 | 0
COC(=O)c1cc2c(c3c4ccccc4n(S(=O)(=O)c4cccc(C)c4)c13)C(=O)N(C)C2 | 4 | 0 | -1 | 0 | .
CCCc1nc2ccc(C)cn2c1Cc1ccsc1 | 5.6* | 0 | 2 | 5 | .
O=C1NC(=Nc2ccc3ccccc3c2)S/C1=C/c1ccco1 | 4 | 2.0* | 0 | 7 | 1
COc1ccccc1C(=O)Nc1ccc(NC(=O)C2CCCCC2)nc1 | -4 | -1 | 0 | -1 | 0
COC(=O)[C@]12C[C@H](CC(=O)NCCc3ccccc3OC)C(=O)N(Cc3ccc(Cl)cc3Cl)C1=C[C@H](C1CCCC1)O[C@@H]2C | -3 | -1 | -1 | 1 | .
O=C(N1CCC(n2nc(-c3ccccc3)oc2=O)CC1)C1(c2ccccc2)CCCC1 | 0 | 0 | . | -2 | .
CCN1CCN(c2c(S(=O)(=O)c3ccc(Cl)cc3)cnc3ccccc23)CC1 | 1 | -1 | -1 | -3 | .
O=C1C=C(c2ccc3[nH]ccc3c2)CCC1 | 2 | -1 | 1 | 9 | 2
COc1cc(/C=C2\SC(N)=NC2=O)cc(Cl)c1O | 0 | 0 | 0 | 3 | 4.4*
Cn1c(=O)cc(OCCCC(=O)Nc2cc(C(F)(F)F)ccn2)c2ccccc21 | -5 | -3 | . | -11 | .
O=C(Oc1ccccc1)c1ccccc1 | 2 | -1 | -1 | 2 | 0
CCn1c(/C=C/c2ccc(O)c(O)c2)nc2ccccc2c1=O | -1 | -2 | -1 | -2 | 1
COc1ccc(Cn2ccc3ccc(-c4ccc5ccn(C(=O)C6CCCCC6)c5c4)cc32)cc1 | 0 | -1 | -1 | 3 | .
Oc1ccc(Cl)cc1CNCC1CCCO1 (stereo unspecified) | 0 | -2 | -1 | 0 | 0
Fc1cccc(CSc2nnc3c(n2)[nH]c2ccccc23)c1 | 0 | -2 | -1 | -1 | -2
CSc1ccc(/C=N/NC(=O)c2ccc(O)cc2)cc1 | 3 | -1 | 2 | 12* | 2
Cc1cc(NC(=O)C(C)SCC(=O)O)no1 (stereo unspecified) | -1 | -1 | 1 | 1 | 0
COc1ccc(C(=O)Nc2nccs2)cc1OC | 0 | -1 | 0 | 7 | 2
C=CCN1C(=O)[C@H](CC(=O)NCc2cccc(C(F)(F)F)c2)[C@@]2(C(=O)OCC)CCCC=C12 | -1 | -1 | -1 | 5 | .
CCOC(=O)[C@@]12CCC3=C1N(CCC3)C(=O)[C@H](CC(=O)NCCc1ccccc1OC)C2 | -3 | 0.9* | -1 | -2 | .
CC(=O)N1CCc2c1cccc2S(=O)(=O)NC(CC(C)C)C(=O)Nc1ccc(F)cc1Cl (stereo unspecified) | 1 | -1 | 0 | 0 | .
O=C(Nc1ccc(Cl)cc1)c1ccco1 | 2 | 0 | 0 | 4 | 5.2*
Cn1c(O)c(N=Nc2ccc(F)cc2)c2ccccc21 | 5.6* | 0 | 0 | 2 | -1
SMILES | hcDAF-12 act | ssDAF12 agonist | DAX1 inh-1 | hgDAF-12 ag | DAX1 inh-2
COc1cc(/C=C/c2nc3ccccc3c(=O)[nH]2)cc(OC)c1OC | -1 | -1 | 0 | 5 | -3
COc1ccc(-c2[nH]ncc2CN2CCN(Cc3cccs3)CC2)cc1F | 0 | -1 | 0 | -1 | 7.8*
COc1ccc(C)c2sc(N(CCN(C)C)C(=O)/C=C/c3cccs3)nc12 | 6.1* | 1.2* | 0 | 1 | 0
CCN(Cc1ccncc1)C(=O)c1cc(COc2ccc(C)c(C)c2)on1 | -2 | -1 | -4 | 0 | 1
C=CCNc1nc(-c2ccc([N+](=O)[O-])cc2)cs1 | 1 | -1 | 0 | 12* | -1
COc1cccc(CNC(=O)CCNS(=O)(=O)c2cccc3nsnc23)c1 | 0 | -1 | 0 | 1 | 8.6*
CC(=O)Nc1ccc(NC(=O)CSc2nnc(-c3cccs3)o2)cc1 | 1 | -1 | -4 | 0 | .
